PubChem BioAssay (EPA / NIEHS)
Several values for one entry are separate records, joined by “and”; a condition that tells them apart may be missing. Equal values may be shown once. Inconclusive results are not listed. A structure can be active in one record and inactive in another. Activity calls are given as the source filed them. How the source made its calls: active means hit-call score of the fitted dose curve at least 0.9, where 1 is the maximum; inconclusive means response in the unintended direction; inactive means score below 0.9.

What follows are compounds tested against Cellular tumor antigen p53 (Homo sapiens) (UniProt P04637) (assay: TOX21_p53_BLA_p5_ratio: Tox21 HCT-116 p53 Agonism Beta-lactamase Assay, Ratio, Phase 5 (AID 2283599)).
Excerpt: TOX21_p53_BLA_p5 is a cell-based, single-readout assay that uses HCT116, a human intestinal cell line, […] in a 1536-well plate.TOX21_p53_BLA_p5_ratio is an assay readout measuring reporter gene via receptor activity and designed using inducible reporter (beta lactamase induction) detected with GAL4 b-lactamase reporter gene. The signal is derived from the ratio of cleaved (ch2) to uncleaved (ch1) reporter gene substrate used as the measure of target activity.Data from the assay component TOX21_p53_BLA_p5_ratio was analyzed into 1 assay endpoint. This assay endpoint, TOX21_p53_BLA_p5_ratio, was analyzed in the positive analysis fitting direction relative to DMSO as the negative control and baseline of activity. Using a type of inducible reporter, gain-of-signal activity can be used to understand changes in the reporter gene as they relate to the gene TP53. Furthermore, this assay endpoint can be referred to as a primary readout, because this assay has produced multiple assay endpoints and this ratio serves a reporter gene function to understand target activity. To generalize the intended target to other relatable targets, this assay endpoint is annotated to the DNA binding intended target family, where the subfamily is tumor suppressor.
Thawing Method: Place 14 mL of pre-warmed thaw medium into a 15 mL of conical tub. Remove the vial of cells to be thawed from liquid nitrogen and thaw rapidly by placing at 37C in a water bath with gentle agitation for 1-2 minutes. Decontaminate the vial by wiping with 70% ethanol before opening in a biological safety cabinet. Transfer the vial contents drop-wise into 14 mL of thaw medium in a sterile 15-mL conical tub. Centrifuge cells at 900 rpm for 4 minutes and resuspend in thaw medium. Transfer contents to the T75 tissue culture flask containing Thaw Medium and place flask in a humidified 37C/5% CO2 incubator. Switch to growth medium at first passage.Propagation Method: Aspirate medium, rinse once in DPBS, add 0.25% Trypsin/EDTA and swirl to coat the cell evenly. Add an equal volume of Growth Medium to inactivate Trypsin after 2-3 minutes incubation at 37C. Centrifuge cells at 900 rpm for 4 minutes and resuspend in growth medium. Cell should be passage or fed at least twice a week.Assay Protocol: Harvest cells from culture in growth medium and resuspend in assay medium. 2.2 Dispense 4000 cells/5 uL/well into 1536-well black/clear bottom plates using a Multidrop dispenser. After the cells were incubated at 37C for 5 hours, 23 nL of compounds dissolved in DMSO were transferred to the assay plate by a PinTool resulting in a 217-fold dilution. Incubate the plates for 16 hours at 37C, 5% CO2. Add 1 uL of 6X LiveBLAzer FRET B/G (CCF4-AM) Substrate Mixture to each well using a BioRAPTR dispenser and incubate the plates at room temperature for 2 hours. Measure fluorescence intensity at 460 and 530 nm emission and 405 nm excitation by an Envision detector. Data is expressed as the ratio of 460nm/530nm emissions. Add 4 uL of Cell-titer Glo to each well using BioRAPTR and incubate the plates at room temperature for 2 hours. Measure fluorescence intensity by a VewLux plate reader.

Chain of Cellular tumor antigen p53 (Homo sapiens) (P04637 whole entry, looked up, the tested form may be a part): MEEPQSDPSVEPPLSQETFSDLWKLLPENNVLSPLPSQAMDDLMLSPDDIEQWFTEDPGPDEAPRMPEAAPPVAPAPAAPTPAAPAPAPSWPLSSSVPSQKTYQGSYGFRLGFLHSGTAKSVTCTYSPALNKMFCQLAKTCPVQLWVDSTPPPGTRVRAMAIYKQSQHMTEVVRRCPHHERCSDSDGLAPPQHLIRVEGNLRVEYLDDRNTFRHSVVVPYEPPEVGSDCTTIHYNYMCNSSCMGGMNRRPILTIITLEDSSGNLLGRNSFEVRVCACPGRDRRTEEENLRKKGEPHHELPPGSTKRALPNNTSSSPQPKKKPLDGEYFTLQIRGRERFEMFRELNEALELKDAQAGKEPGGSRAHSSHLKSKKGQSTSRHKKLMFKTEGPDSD

| SMILES | outcome | AC50 |
| --- | --- | --- |
| CNC(=S)N(C)C | inactive |  |
| O=C1c2cccc(O)c2C(=O)c2c(O)cc(CO)cc21 |  | 33.3 µM (active) |
| O=C(Cl)c1cc(C(=O)Cl)cc(C(=O)Cl)c1 | inactive |  |
| O=c1[nH]c(=O)c2[nH]c(=O)[nH]c2[nH]1 | inactive |  |
| Cc1cc(C)c(C)c(C)c1 | inactive |  |
| COc1ccc([C@@H]2CC(=O)c3c(O)cc(O[C@@H]4O[C@H](CO[C@@H]5O[C@@H](C)[C@H](O)[C@@H](O)[C@H]5O)[C@@H](O)[C@H](O)[C@H]4O)cc3O2)cc1OC | inactive |  |
| Cc1cccc(C(=O)O)c1 | inactive |  |
| CCN(CCO)c1cccc(C)c1 | inactive |  |
| O=C(O)CC(C(=O)O)C(CC(=O)O)C(=O)O (stereo not given) | inactive |  |
| O=c1[nH]nc(-c2ccc([N+](=O)[O-])o2)o1 | inactive |  |
| CC(=O)Oc1ccc(C(C)=O)cc1 | inactive |  |
| COC(=O)C1=C(C)NC(C)=C(C(=O)OCC(C)C)C1c1ccccc1[N+](=O)[O-] (stereo not given) | inactive | 20.6 µM (active) |
| Nc1ccc(-c2ccc(F)cc2)cc1 | inactive |  |
| O=C1CCCCCCCCCCCCCCCO1 | inactive |  |
| Cc1cc(O)c(Cl)c(C)c1Cl |  | 77.1 µM (active) |
| CC1(C)O[C@@H]2C[C@H]3[C@@H]4C[C@H](F)C5=CC(=O)CC[C@]5(C)[C@H]4[C@@H](O)C[C@]3(C)[C@]2(C(=O)CO)O1 | inactive |  |
| CCN(CCC#N)c1ccc(N=Nc2c(Cl)cc([N+](=O)[O-])cc2Cl)cc1 | inactive |  |
| CC(=O)Nc1nnc(S(N)(=O)=O)s1 | inactive |  |
| Cc1cccc(OCCOc2cccc(C)c2)c1 | inactive |  |

| SMILES | outcome | AC50 |
| --- | --- | --- |
| CCCCCCCCCCOS(=O)(=O)O | inactive |  |
| Cc1ccccc1C | inactive |  |
| CN(C)CCCN(C)C | inactive |  |
| CC(=O)[C@H]1[C@H](C#N)C[C@H]2[C@@H]3CC=C4C[C@@H](O)CC[C@]4(C)[C@H]3CC[C@@]21C | inactive |  |
| O=c1cc[nH]c(=S)[nH]1 | inactive |  |
| CCCCC(CC)CCC(CC(C)C)OS(=O)(=O)O (stereo not given) | inactive |  |
| CCOCC(=O)O | inactive |  |
| CC1=NN(c2cc(S(=O)(=O)O)ccc2Cl)C(=O)C1N=Nc1ccccc1 (stereo not given) | inactive |  |
| CCC(C)OC(=O)c1ccc(O)cc1 (stereo not given) | inactive |  |
| CC(C)c1ccc2c(C(C)C)cc(C(C)C)c(S(=O)(=O)O)c2c1 | inactive |  |
| COC(=O)/C=C\C(=O)O | inactive |  |
| O=CN1CCCCC1 | inactive |  |
| c1c[nH]cn1 | inactive |  |
| O=S(=O)(O)CC(O)CCl (stereo not given) | inactive |  |
| O=C(Nc1cccc(C(F)(F)F)c1)c1cc(Br)cc(Br)c1O |  | 1.07 µM (active) and 7.71 µM (active) |
| O=C(c1ccc(O)cc1)c1ccc(O)cc1O | inactive | 86.2 µM (active) |
| COC(=O)/C=C/C(C)=C\C=C\C(C)=C\C=C\C=C(C)\C=C\C=C(C)\C=C\C(=O)O | inactive |  |
| O=C1CCCC(=O)O1 | inactive |  |
| CCCCOCCOC(=O)COc1nc(Cl)c(Cl)cc1Cl | inactive |  |
